According to PubChem BioAssay AID1159580 (chemical genetic matrix, 2015):
Screen size: about 5,500 compounds; about 2,000 (36%) were called active. Not shown: some 18% with an inconclusive outcome. Rule as the data show it: active = normalized growth mostly below about 0.91 (no sharp cut-off); inconclusive = no clear call, values can overlap the other calls; inactive = mostly above about 0.92. This is one part of the list.

Assay: chemical genetic growth profiling, strain panel (AID 1159580);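 also: tested at 20 µM; growth read once vehicle control cultures reached saturation at 30 °C; 1 = growth at the plate median or of vehicle wells; lower values mean less growth of the strain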
Conditions: growth OD

Measured: normalized growth

NC(=O)c1ccc([N+](=O)[O-])cc1Cl
inactive: S. cerevisiae deletion strains, locus YKL009W, strain mrt4, hits give low values 0.977 | S. cerevisiae deletion strains, locus YKL068W, hits give low values 0.977 | S. cerevisiae deletion strains, locus YKL085W, strain MDH1 (second series), hits give low values 0.98 | S. cerevisiae deletion strains, locus YKL085W, strain MDH1, hits give low values 0.98 | S. cerevisiae deletion strains, locus YKL160W, strain elf1, hits give low values 1.03 | S. cerevisiae deletion strains, locus YKL190W, strain CNB1, hits give low values 0.968 | S. cerevisiae deletion strains, locus YKR001C, strain vps1, hits give low values 0.969 | S. cerevisiae deletion strains, locus YKR026C, strain gcn3, hits give low values 0.981 | S. cerevisiae deletion strains, locus YKR091W, strain srl3, hits give low values 0.977 | S. cerevisiae deletion strains, locus YLL001W, strain dnm1, hits give low values 1 | S. cerevisiae deletion strains, locus YLL026W, hits give low values 1.01 | S. cerevisiae deletion strains, locus YLL041C, strain sdh2, hits give low values 0.982 | S. cerevisiae deletion strains, locus YLR027C, strain aat2, hits give low values 1.01 | S. cerevisiae deletion strains, locus YLR039C, strain RIC1, hits give low values 0.927 | S. cerevisiae deletion strains, locus YLR058C, strain SHM2, hits give low values 0.963 | S. cerevisiae deletion strains, locus YLR102C, strain apc9, hits give low values 0.971 | S. cerevisiae deletion strains, locus YLR113W, strain HOG1, hits give low values 0.961 | S. cerevisiae deletion strains, locus YLR221C, strain rsa3, hits give low values 0.956 | S. cerevisiae deletion strains, locus YLR258W, strain gsy2, hits give low values 0.956 | S. cerevisiae deletion strains, locus YLR262C, strain YPT6 (second series), hits give low values 0.991 | S. cerevisiae deletion strains, locus YLR262C, strain YPT6, hits give low values 0.838 | S. cerevisiae deletion strains, locus YLR268W, strain sec22, hits give low values 0.961 | S. cerevisiae deletion strains, locus YLR320W, strain mms22, hits give low values 0.965 | S. cerevisiae deletion strains, locus YLR330W, strain CHS5, hits give low values 0.98 | S. cerevisiae deletion strains, locus YLR342W, strain FKS1 (second series), hits give low values 1 | S. cerevisiae deletion strains, locus YLR342W, strain FKS1, hits give low values 1 | S. cerevisiae deletion strains, locus YLR357W, strain rsc2, hits give low values 0.965 | S. cerevisiae deletion strains, locus YLR370C, strain arc18, hits give low values 0.972 | S. cerevisiae deletion strains, locus YLR371W, strain rom2, hits give low values 0.982 | S. cerevisiae deletion strains, locus YLR384C, strain iki3, hits give low values 0.992 | S. cerevisiae deletion strains, locus YLR418C, strain cdc73, hits give low values 0.949 | S. cerevisiae deletion strains, locus YML016C, strain PPZ1, hits give low values 0.98 | S. cerevisiae deletion strains, locus YML032C, strain rad52, hits give low values 0.999 | S. cerevisiae deletion strains, locus YML120C, strain ndi1, hits give low values 1 | S. cerevisiae deletion strains, locus YML124C, strain tub3, hits give low values 0.984 | S. cerevisiae deletion strains, locus YMR058W, strain fet3, hits give low values 0.977 | S. cerevisiae deletion strains, locus YMR078C, strain ctf18, hits give low values 0.977 | S. cerevisiae deletion strains, locus YMR125W, strain sto1, hits give low values 0.973 | S. cerevisiae deletion strains, locus YMR129W, hits give low values 0.975 | S. cerevisiae deletion strains, locus YMR205C, strain PFK2, hits give low values 1.01 | S. cerevisiae deletion strains, locus YMR223W, strain ubp8, hits give low values 0.988 | S. cerevisiae deletion strains, locus YMR231W, strain pep5, hits give low values 0.98 | S. cerevisiae deletion strains, locus YMR263W, strain SAP30, hits give low values 0.968 | S. cerevisiae deletion strains, locus YMR307W, strain GAS1, hits give low values 0.891 | S. cerevisiae deletion strains, locus YNL067W, strain RPL9B, hits give low values 0.969 | S. cerevisiae deletion strains, locus YNL071W, strain lat1, hits give low values 0.974 | S. cerevisiae deletion strains, locus YNL128W, strain TEP1, hits give low values 0.972 | S. cerevisiae deletion strains, locus YNL153C, strain GIM3, hits give low values 0.964 | S. cerevisiae deletion strains, locus YNL183C, strain NPR1, hits give low values 0.895 | S. cerevisiae deletion strains, locus YNL209W, strain ssb2, hits give low values 0.964 | S. cerevisiae deletion strains, locus YNL233W, strain BNI4, hits give low values 0.982 | S. cerevisiae deletion strains, locus YNL248C, strain rpa49, hits give low values 0.931 | S. cerevisiae deletion strains, locus YNL250W, strain rad50, hits give low values 0.971 | S. cerevisiae deletion strains, locus YNL271C, strain bni1, hits give low values 0.981 | S. cerevisiae deletion strains, locus YNL298W, strain CLA4, hits give low values 0.98 | S. cerevisiae deletion strains, locus YNL307C, strain MCK1, hits give low values 0.989 | S. cerevisiae deletion strains, locus YNL322C, strain KRE1 (second series), hits give low values 0.983 | S. cerevisiae deletion strains, locus YNL322C, strain KRE1, hits give low values 0.981 | S. cerevisiae deletion strains, locus YNR049C, strain mso1, hits give low values 0.97 | S. cerevisiae deletion strains, locus YNR052C, strain pop2, hits give low values 0.978 | S. cerevisiae deletion strains, locus YOL006C, strain TOP1, hits give low values 0.886 | S. cerevisiae deletion strains, locus YOL012C, strain htz1 0.79 | S. cerevisiae deletion strains, locus YOL147C, strain pex11, hits give low values 0.98 | S. cerevisiae deletion strains, locus YOR001W, strain rrp6, hits give low values 1 | S. cerevisiae deletion strains, locus YOR061W, strain CKA2, hits give low values 0.951 | S. cerevisiae deletion strains, locus YOR069W, strain VPS5, hits give low values 0.993 | S. cerevisiae deletion strains, locus YOR070C, strain gyp1, hits give low values 0.972 | S. cerevisiae deletion strains, locus YOR080W, strain dia2, hits give low values 0.999 | S. cerevisiae deletion strains, locus YOR083W, strain WHI5, hits give low values 0.989 | S. cerevisiae deletion strains, locus YOR106W, strain vam3, hits give low values 0.987 | S. cerevisiae deletion strains, locus YOR136W, strain idh2, hits give low values 0.99 | S. cerevisiae deletion strains, locus YOR144C, strain elg1, hits give low values 0.991 | S. cerevisiae deletion strains, locus YOR184W, strain ser1, hits give low values 0.982 | S. cerevisiae deletion strains, locus YOR231W, strain MKK1, hits give low values 0.956 | S. cerevisiae deletion strains, locus YOR265W, strain rbl2, hits give low values 0.985 | S. cerevisiae deletion strains, locus YOR270C, strain vph1, hits give low values 0.929 | S. cerevisiae deletion strains, locus YOR290C, strain snf2, hits give low values 0.915 | S. cerevisiae deletion strains, locus YOR316C, strain cot1, hits give low values 0.962 | S. cerevisiae deletion strains, locus YPL051W, strain arl3, hits give low values 0.988 | S. cerevisiae deletion strains, locus YPL055C, strain LGE1, hits give low values 0.941 | S. cerevisiae deletion strains, locus YPL078C, strain atp4, hits give low values 1.02 | S. cerevisiae deletion strains, locus YPL106C, strain sse1, hits give low values 0.957 | S. cerevisiae deletion strains, locus YPL240C, strain hsp82, hits give low values 0.986 | S. cerevisiae deletion strains, locus YPL241C, strain CIN2, hits give low values 1.01 | S. cerevisiae deletion strains, locus YPL256C, strain CLN2, hits give low values 0.941 | S. cerevisiae deletion strains, locus YPR119W, strain clb2, hits give low values 0.986 | S. cerevisiae deletion strains, locus YPR141C, strain kar3, hits give low values 0.955 | S. cerevisiae deletion strains, locus YPR163C, strain tif3, hits give low values 0.989 | S. cerevisiae deletion strains, locus YPR167C, strain met16, hits give low values 0.962 | S. cerevisiae deletion strains, strain wtn01, hits give low values 0.969 | S. cerevisiae strains, strain wild type, hits give low values 0.981
